This excerpt belongs to a sample that is enriched for hits.
Shiga inhibitor – A qHTS for Small Molecule Inhibitors of Shiga Toxin | Vero cells, Shiga toxin protein synthesis inhibition reporter | inhibition, % at 38.7 µM | hit rate 9.2% among 290,000 | AID 2315, 2010; in the data active means inhibition mostly above about 28%, no sharp cut-off; inactive means mostly below about 43%; further: 0% is about no effect
Sm TGR block – qHTS Assay for the Inhibitors of Schistosoma Mansoni Peroxiredoxins | Schistosoma mansoni thioredoxin glutathione reductase (TGR), Q962Y6 | purified TGR, DTNB reduction, TNB absorbance 405 nm | Potency, µM (titrated, usually from 114 µM), without a hit: top-dose activity change, negative = inhibition, hits mostly inhibitors | hit rate 3% among 360,000 | AID 485364, 2010; further: potency means the concentration at half of the fitted maximal effect; on the % scale 0 is the no-effect control and ±100 the full control effect; nearly all actives have a fitted effect of over 60% in size
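First, TGR (20 nM dispensed) and NADPH were mixed with compound. Second, a 15 min room-temperature incubation followed. Third, further NADPH and then DTNB were added to start the reaction. Finally, TNB absorbance was monitored kinetically.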
LmPK inhibitor – qHTS Assay for Inhibitors of Leishmania Mexicana Pyruvate Kinase (LmPK); AID 1721, 2009; purified LmPK, Kinase-Glo ATP luminescence, 1 h; hit rate 0.37% among 290,000; Potency, µM (series often up to 57.5 µM), for inactives: top-dose activity change, negative = inhibition, usual class: inhibitors; Q27686; further: potency means the concentration at half of the fitted maximal effect; on the % scale 0 is the no-effect control and ±100 the full control effect
Target sequence (Q27686 whole entry, looked up): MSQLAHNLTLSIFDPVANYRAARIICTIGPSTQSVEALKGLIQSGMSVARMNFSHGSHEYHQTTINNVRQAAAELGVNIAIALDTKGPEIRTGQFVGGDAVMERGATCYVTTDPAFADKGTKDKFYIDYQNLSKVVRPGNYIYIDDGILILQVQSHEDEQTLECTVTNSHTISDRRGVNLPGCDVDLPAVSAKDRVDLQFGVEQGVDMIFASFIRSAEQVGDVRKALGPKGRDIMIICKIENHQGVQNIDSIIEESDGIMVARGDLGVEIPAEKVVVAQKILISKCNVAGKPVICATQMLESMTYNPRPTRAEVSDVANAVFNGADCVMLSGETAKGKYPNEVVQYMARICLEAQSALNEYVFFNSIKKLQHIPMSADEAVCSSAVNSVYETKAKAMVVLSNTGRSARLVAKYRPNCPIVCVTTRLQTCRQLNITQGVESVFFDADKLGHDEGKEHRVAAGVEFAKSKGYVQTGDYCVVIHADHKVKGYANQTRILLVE
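Purified LmPK (0.1 nM) with 0.5 mM PEP and 0.1 mM ADP in imidazole buffer pH 7.2 with MgCl2/KCl, 1 h at room temperature. ATP formed was read by luciferase luminescence and normalized to no-enzyme and uninhibited controls.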
Tb PYK inh – qHTS of Trypanosoma Brucei Inhibitors | pyruvate kinase (Trypanosoma brucei), Q57TT1 | TbPYK enzyme, Kinase-Glo Plus ATP luminescence, 45 min | Potency, µM (highest dose often 76.8 µM), for the others: at the top dose activity, negative = inhibition, actives largely listed as inhibitors | hit rate 0.12% among 410,000; further: potency means the concentration at half of the fitted maximal effect; on the % scale 0 is the no-effect control and ±100 the full control effect; nearly all actives have a fitted effect of over 50% in size
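Readout: single end-point luminescence (Kinase-Glo Plus, 10 min). Reaction conditions were TbPYK/substrate plus 130 uM ADP, 45 min at RT, pH 7.2 TEA buffer. No-enzyme wells served as controls, and data were normalized before concentration-response fitting.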
Cycloheximide cs – Cycloheximide Counterscreen for Small Molecule Inhibitors of Shiga Toxin; hit rate 12% among 300,000; max response, %; cell reporter, cycloheximide protein synthesis inhibition counterscreen; in the data active means max response mostly above about 13%, no sharp cut-off; inactive means mostly below about 14%; further: read at 38.3 µM for the half of the compounds with a filed dose; 0% is about no effect
Giardia FBPA inh – qHTS Assay for Inhibitors of Fructose-1,6-bisphosphate Aldolase from Giardia Lamblia. AID 2451, 2010. Potency, µM (top dose mostly 59.6 µM), without a hit: top-dose activity, negative = inhibition, actives largely listed as inhibitors. purified Giardia FBPA. A8B2U2. hit rate 0.71% among 290,000; further: potency means the concentration at half of the fitted maximal effect; on the % scale 0 is the no-effect control and ±100 the full control effect; nearly all actives have a fitted effect of over 55% in size
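Giardia FBPA (40 nM reagent) was preincubated 10 min at RT with compound (up to 57.5 uM final), then substrate plus GAPDH/TPI/NAD/arsenate coupling system with diaphorase/resazurin was added; resorufin fluorescence (525/598 nm) was read after 20 min.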
* = called active by the depositor; [ ] = dose if it differs, or a comment. Unless noted, the call rests on the fitted dose curve; in most records, active means well fitted curve in the direction sought with a large enough effect; inconclusive means small, poorly fitted or top-dose-only effect, or another doubt; inactive means no such curve, though single readings can be large; an effect the other way counts as inactive or inconclusive.

COc1cc(CNc2cccc3[nH]c(C(F)(F)F)nc23)cc(OC)c1 was read as Shiga inhibitor 18, Sm TGR block 22µM*, LmPK inhibitor -7%, Tb PYK inh -25%, Cycloheximide cs 6 and Giardia FBPA inh -27%.
Cc1ccc(N(C)C(=O)c2cnn(-c3ccccc3)c2C)c(C)c1 was read as Sm TGR block -15%, LmPK inhibitor 1%, Tb PYK inh -9%, Cycloheximide cs -1 and Giardia FBPA inh -7%.
Screening COc1ccc(C2/C=C\CN(C(=O)Nc3ccccc3)CC(=O)N2Cc2ccc(F)cc2)cc1 (stereo not drawn) returned Shiga inhibitor -2, Sm TGR block 9%, LmPK inhibitor 3%, Tb PYK inh -1%, Cycloheximide cs -7 and Giardia FBPA inh 2%.
Screening COc1ccc(NS(=O)(=O)c2ccc(I)cc2)cc1N1CCN(C)CC1 returned Shiga inhibitor -5, Cycloheximide cs -2 and Giardia FBPA inh -3%.
`O=C(COC(=O)c1ccc([N+](=O)[O-])o1)Nc1ccc(N2CCOCC2)cc1` gave Tb PYK inh -5%.
Screening CC(C)c1ccc(NC2CCCN(C(=O)c3ccco3)C2)cc1 (stereo not drawn) returned Shiga inhibitor 43, Sm TGR block -3%, LmPK inhibitor -3%, Tb PYK inh -1% and Cycloheximide cs 13*.
CCOC(=O)C1=C(CS(=O)(=O)c2ccc(F)cc2)NC(=O)NC1c1ccc(O)c(O)c1 (stereo not drawn) was read as Shiga inhibitor -2, Sm TGR block -24%, LmPK inhibitor inconclusive, Tb PYK inh 2%, Cycloheximide cs -6 and Giardia FBPA inh inconclusive.
CCOc1ccc(-n2c(=O)c3c(C)c(C)sc3n(CC(=O)Nc3ccc(CC)cc3)c2=O)cc1 was read as Sm TGR block 1% and Tb PYK inh -1%.
`COc1ccc(C(=O)NC(C)CCc2ccccc2)cc1` (stereo not drawn) gave Sm TGR block 10%, LmPK inhibitor 0%, Tb PYK inh -4%, Cycloheximide cs 19* and Giardia FBPA inh 12%.
Screening Nc1nc(SCc2ccccc2)ns1 returned Shiga inhibitor 35*, Sm TGR block 0%, LmPK inhibitor 4%, Tb PYK inh -21%, Cycloheximide cs 17* and Giardia FBPA inh -2%.
`COc1ccccc1CN1CC(C(=O)NCc2cc(F)ccc2C)CCC1=O` (stereo not drawn) gave Shiga inhibitor 40*, Sm TGR block 2%, LmPK inhibitor -3%, Tb PYK inh 0%, Cycloheximide cs 32* and Giardia FBPA inh 2%.
Screening CC(C)c1ccc(CN(Cc2ccco2)c2cnc(S(C)(=O)=O)nc2C(=O)Nc2ccccc2)cc1 returned Sm TGR block -1% and Tb PYK inh -8%.
Screening CCOC(=O)COn1c(=O)c(-c2cccs2)[n+]([O-])c2ccccc21 returned Shiga inhibitor 30, Sm TGR block 20µM*, LmPK inhibitor 0%, Tb PYK inh -4%, Cycloheximide cs 33* and Giardia FBPA inh -27%.
`O=C1OCc2ccc(NC(=O)c3ccccc3C(=O)O)cc21` gave Shiga inhibitor 58*, Sm TGR block 5%, LmPK inhibitor -8%, Tb PYK inh 3% and Cycloheximide cs 34*.
Screening C=CCOc1c(CNc2cccc(C(=O)O)c2)cccc1OCC returned Shiga inhibitor 13, Sm TGR block -19%, LmPK inhibitor 2%, Tb PYK inh 2%, Cycloheximide cs 13 and Giardia FBPA inh 23%.
Screening Cn1nc(-c2ccccc2)cc1NC(=O)C1CCCCC1 returned Shiga inhibitor 59, Sm TGR block 7%, LmPK inhibitor 5%, Tb PYK inh 1%, Cycloheximide cs 41* and Giardia FBPA inh 2%.
Screening COc1ccc(N2C(=O)CC(N3CCN(c4ccccc4)CC3)C2=O)cc1 (stereo not drawn) returned Shiga inhibitor 15, Sm TGR block -27%, LmPK inhibitor -5%, Tb PYK inh -1%, Cycloheximide cs 1 and Giardia FBPA inh 8%.
CCCCn1c(NCc2ccc3c(c2)OCO3)nc2ccccc21 was read as Shiga inhibitor 29, Sm TGR block 0%, LmPK inhibitor 7%, Tb PYK inh 5%, Cycloheximide cs 12* and Giardia FBPA inh -6%.
